ADAM10 inh = ADAM10 inhibition, QFRET primary screen | recombinant ADAM10, EDANS/DABCYL FRET peptide cleavage, 3 h | inhibition, % at 7 µM | actives 0.62% (n = 370,000) | AID 720582;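 active = inhibition above a per-campaign cutoff equal to the mean of compounds falling between control-based bounds plus 3 SD, cut at about 20% in these data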;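 also: 0% = DMSO wells while the 100% control is not disclosed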
ADAM17 inh = inhibitors of human ADAM17. P78536. recombinant ADAM17, EDANS/DABCYL FRET peptide cleavage. inhibition, % at 6.95 µM. actives 0.83% (n = 370,000). AID 720648;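 active = inhibition above the mean of compounds lying between control limits plus 3 SD, set per campaign, cut at about 8.5% in these data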;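 also: 0% = DMSO-only wells as the low control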
Target sequence (P78536 215-824 limits assumed): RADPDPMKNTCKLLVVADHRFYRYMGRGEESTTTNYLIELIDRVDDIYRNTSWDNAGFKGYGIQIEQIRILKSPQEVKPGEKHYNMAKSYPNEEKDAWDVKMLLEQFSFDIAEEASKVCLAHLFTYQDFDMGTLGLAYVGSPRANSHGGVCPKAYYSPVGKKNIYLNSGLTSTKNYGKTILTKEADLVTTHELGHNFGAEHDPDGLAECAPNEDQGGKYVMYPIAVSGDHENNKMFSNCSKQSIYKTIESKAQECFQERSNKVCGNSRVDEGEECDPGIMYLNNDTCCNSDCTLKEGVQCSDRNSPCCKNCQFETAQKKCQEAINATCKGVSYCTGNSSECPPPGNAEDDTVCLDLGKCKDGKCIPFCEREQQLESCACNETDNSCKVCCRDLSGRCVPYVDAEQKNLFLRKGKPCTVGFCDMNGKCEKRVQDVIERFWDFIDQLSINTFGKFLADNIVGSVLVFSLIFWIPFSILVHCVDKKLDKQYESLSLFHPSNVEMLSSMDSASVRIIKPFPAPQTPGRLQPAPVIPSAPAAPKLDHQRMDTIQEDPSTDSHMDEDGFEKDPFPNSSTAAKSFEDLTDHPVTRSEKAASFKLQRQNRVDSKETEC
FAS-TE inh = FAS thioesterase (human) inhibition | P49327 | recombinant FAS-TE, OMFH fluorogenic substrate, fluorescence endpoint | inhibition, % at 15 µM | actives 0.67% (n = 360,000) | AID 602261;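 active = compounds whose normalised, plate-corrected inhibition of enzyme fluorescence in the single-dose primary screen is 50% or more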;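 also: 0% = DMSO with enzyme and 100% = substrate without enzyme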
KLK7 zymogen act = activators of human kallikrein-7 zymogen. P49862. purified proKLK7, EDANS-DABCYL substrate fluorescence; 100% is mature enzyme control, 0% vehicle. activation, % at 7 µM. actives 0.9% (n = 370,000). AID 652039;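 active = activation above the mean of all tested compounds plus 3 SD, computed per campaign excluding outliers beyond control limits, cut at about 13% in these data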
NR3A LBD binder = modulates the human NR3A ligand-binding domain. NR3A LBD differential scanning fluorimetry, Tm shift; 0% = protein alone, 100% = glycine-bound protein. Tm shift relative to glycine control, % at 25 µM. actives 2.5% (n = 340,000);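 active = melting temperature shift of at least 10% of the positive control shift, at one fixed dose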
Active calls of the source: *; i = inactive; . = no result shown. Rows were chosen to be rich in hits. Some 4.6% of all compounds tested hit in one or more screens of this group.

SMILES | ADAM10 inh | ADAM17 inh | FAS-TE inh | KLK7 zymogen act | NR3A LBD binder
Cc1ccccc1CN1CCCCC(NC(=O)c2cc(-c3ccccc3)no2)C1=O (stereo unspecified) | 5.0 | 0.9 | . | 0.8 | .
COc1ccc(-c2csc3ncnc(N4CCN(Cc5ccccc5)CC4)c23)cc1 | 0.9 | -2.7 | 27.2 | -0.8 | 14.4*
O=C(Nc1nc(-c2ccccc2)cs1)c1cccc([N+](=O)[O-])c1 | 13.4 | 7.7 | 56.9* | 0.5 | 24.4*
CC1CCC2(CCC(=O)N2C[C@@H](O)c2ccccc2)CC1 (stereo partly specified) | -3.3 | -4.5 | . | . | .
COc1cc(CN(C2CCCCC2C)S(=O)(=O)c2ccc(S(=O)(=O)NC3CC3)cc2)cc(OC)c1OC (stereo unspecified) | 10.5 | 3.1 | 16.8 | 0.2 | -4.2
COc1ccc2nc(NC(=O)CSc3ccccc3)sc2c1 | 10.1 | 8.6 | 11.4 | 0.8 | 30.8*
O=C(NCCc1ccccc1)Nc1cccc(Cl)c1 | -1.7 | 7.1 | 3.0 | 1.2 | 20.0*
N#Cc1c(SCC(=O)Nc2ccccc2)nsc1SCC(=O)Nc1ccccc1 | -4.8 | -1.4 | 9.9 | -0.1 | 15.1*
CCOC(=O)C(=O)NC12CC3CC(CC(C3)C1)C2 | -4.2 | 0.4 | -9.5 | -0.7 | 10.9*
O=C(COCc1ccccc1)N1CC[C@H]2[C@H](CCCN2Cc2ccccc2)C1 | 1.0 | -1.0 | . | 0.0 | .
CC1(C)Nc2ccccc2C(=O)N1c1ccc(Br)cc1 | -62.4 | -32.6 | 1.3 | 0.6 | 13.3*
CCN(CC)c1ccc(C=Nn2c(C)nnc2C)cc1 | -28.2 | -3.0 | . | -0.3 | .
CCOc1ccc(/C=N/NC(=O)c2[nH]c3ccc(C)cc3c2C)cc1 | 1.1 | 1.3 | 13.9 | -2.7 | 26.2*
CN1c2ccsc2C(O)=C(C(=S)Nc2ccc(F)c(Cl)c2)S1(=O)=O | -25.8 | -12.1 | -0.1 | -1.8 | 26.0*
COc1cc2c(cc1NC(=O)COc1ccccc1OC)oc1ccccc12 | 2.3 | -4.5 | -4.3 | -0.2 | -1.6
Fc1ccccc1-c1nc(-c2ccc(Cl)cc2)no1 | -1.0 | -0.4 | 6.4 | 0.1 | 21.4*
CCOc1ccc2nc(NC(=O)c3ccc(OCC4CCCO4)cc3)sc2c1 (stereo unspecified) | -141.5 | -52.9 | 20.1 | -40.8 | 19.7*
COc1ccc(-c2nc3ccc([N+](=O)[O-])cc3[nH]2)cc1 | 3.1 | 3.1 | 15.6 | -0.1 | 28.6*
CCCC1CCC2(CC1)CCC2OC(=S)Nc1ccccc1Br (stereo unspecified) | 2.6 | -2.5 | . | . | .
COC(=O)C1=C(C)N(Cc2ccccc2)C(=S)NC1c1ccc(Br)cc1 (stereo unspecified) | 4.9 | 3.2 | . | -0.6 | .
O=C(Nc1nc2ccc3ccccc3c2s1)c1ccc(N2CCCCC2)c([N+](=O)[O-])c1 | -6.8 | -4.0 | 5.9 | 0.5 | 19.4*
CNc1cc(-c2ccc(OC)c(OC)c2)ncn1 | -47.2 | -14.4 | -9.6 | 0.6 | .
COP(=O)(O)C(C)NC(=O)OCc1ccccc1 (stereo unspecified) | 3.8 | 0.5 | . | 0.5 | .
O=C(CN1CCCCCCC1)N/N=C/c1ccc(F)cc1F | -2.5 | -0.8 | -12.2 | 0.1 | 24.2*
COc1ccc(NC(=O)c2ccc(-c3ccc(C(C)=O)cc3)o2)cn1 | -290.5 | -78.0 | -6.2 | 3.8 | 27.1*
O=[N+]([O-])c1ccc(NC(=S)NCCc2ccc(F)cc2)cc1 | 18.8 | 7.7 | 47.8 | -0.2 | 30.2*
COc1ccc(NS(=O)(=O)c2ccc(C)c(C(=O)N3CC(C)OC(C)C3)c2)cc1 (stereo unspecified) | -0.5 | -5.4 | -6.3 | -0.7 | 11.5*
Cc1ccc(C)c(N2CCN(C3C(=O)Nc4ccccc4-n4nnnc43)CC2)c1 (stereo unspecified) | -3.3 | -2.5 | . | -0.5 | .
O=C1/C(=C/c2ccc(F)cc2)Oc2cc(OC(=O)N3CCOCC3)ccc21 | -9.4 | 0.9 | -2.2 | 0.4 | 0.0
Cc1ccccc1Nc1nc(N)nc(CSc2ccc(F)cc2)n1 | -8.4 | -3.6 | 7.5 | 0.8 | 4.8

Compound activity from PubChem.
